The first assay concerns FXR:RXRa (NR concentration 270 nM, RXRa partner concentration 90 nM). The assay can be described thus: PBM binding z-score (relative to random genomic background probes); higher = stronger binding; sequences stand for … in GC…GCGATTGACAGCGTAGAATGAAGG
Put shortly:
(§1)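 Ligand-free nuclear receptor dimers were applied to custom Agilent 4×180K protein-binding microarrays whose double-stranded probes carried direct-repeat seeds, single-nucleotide variants, half-site ablations and random human genomic background sequences in 34-nt variable regions. Incubation lasted 1 h. Binding z-scores were computed against the random background probes from regression-normalized fluorescence.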
For the sequence GGAACGAGAGCAAGTTGATAGCAGAGTTTGATGG, the PBM binding z-score is -0.63.
On the same count and under the same terms, the same measure for TAGCCTAGGTGAGATCGGGCCAGTATACGCTATA: -0.31.
With CAAACTATGTCACAGAGGTCAAAGTCCGTGCGTA, the PBM binding z-score was determined as 5.6.
Same read-out and setting: the same measure for TCTTGTAGATCAGCAGGTTAAGAAAGCTGGCCAA: -0.00874; for TCTAGTGGGTCACGGAGGTCACACACGACGGGTA: 6.17.
For CCTACTGGGCCATTCAGAGGTCATTTATCATATG, the PBM binding z-score stood at 2.65.
Still for that read-out and setting: the result for TTACCAAGGTGAGGGTCGTTGATCCCTCTGTAGA reads 1.32.
ACCGAAAGGTCGAAGGTGAGTATACCCACCCGAA came in with a PBM binding z-score of 4.73.
TTACCAAGGTGCAGGTCGTTGATCCCTCTGTAGA gave a PBM binding z-score of 0.967.
The same measure, in the same setting: the result for GCTAGTTGGTCAGTAAAAGGTCACACAACGGTCG reads 3.52; that for AATACAGGGTCATCCTAGGCCAGAGTACGCACAG, 7.59.
Same read-out and setting: the same measure for TTACCAAGGTGAAGGTGGTTGATCCCTCTGTAGA: 0.468; for ACTCGGAGGACAAAGATCAGAGCTACGCCAGTGA: -0.308; for TCTGCTAGTTCAGTTGGTCAGCTAACGAGCTGCC: -0.661.
Still for that read-out and setting: the same measure for GCGACTGGGGCATTAGCAGGTTACCATAACTTAA: -0.284; for GCGACTGGGGCAAAGCAGGATACCATAAGGTTGG: 0.421.
As to GCGACTGGGGCAAAGCAGGTGACCATAAGGTTGG, the PBM binding z-score was -0.334.
Still for that read-out and setting: the result for GCGACTGGGGCAAAGCAGGTTACCAAAAGGTTGG reads 0.475.

The test system of a further assay is LXRa:RXRa (NR concentration 270 nM, RXRa partner concentration 90 nM). The description is as above. Put shortly:
as §1
The sequence CCTAGCAGGCCAGTCTGGGTCACTCAAGGCTTGA yielded a PBM binding z-score of 0.686.
Consider GCTCGGAGGACAAGGTCCGAGCTTTGTCCGTAGA, for which the PBM binding z-score is -0.575.
Still for that read-out and setting: the same measure for AGAATGATGTTACCAAAGATCAGGGAAACGCTTG: 0.968; for ACTATTAGTTGAGACGAGGGCAACCCATAGGTTG: -0.017.
The sequence CGTCCAGGGTCAAAGGTCAGTGAAGAGATGACGG had a PBM binding z-score of 6.14.
On the same count and under the same terms, the same measure for AGACAAAGTTCACTAGGTAACGTAAGATTCAGCT: 4.98; for GCGACTGGGGCAAAGCAGCTTACCATAAGGTTGG: -0.965.
For the sequence CCTAACGGGTCAAGGTTATAGCACGGGTGGTACG, the PBM binding z-score was determined as 3.16.
As for CTCGAAAGGTCTTGCTCAGGTGAGTATACCAAAC, the PBM binding z-score is 0.369.
The same measure, in the same setting: the same measure for CAAACTAGGTCACAGATGTCAAAGTCCGTGCGTA: 3.51; for TCGGGTAGGTTAGGGGCATTCAGAATGGCGTCGA: 1.32; for CAAACTAGGTCAAGAGGTCAACGTCCGCTTCCCG: 6.31.
Same read-out and setting: the same measure for CCTATTAGTTGACTATAAGGGCAACCGAAGCTCG: 0.149; for ATCGAGAGGTCGTGAGGTGAGTATACAGAAAGGC: 2.94; for GGAACGAGGGCAAGTTGATACCAGAGTTTGATGG: 0.448.
On the same count and under the same terms, the same measure for ATCTCTAGGTAACCAAGTTGAGTGAATGCCGAAC: 0.0773.
In the case of ATTACAGGGTCACTAGGCCAGAGTAGGTACGAAT, the PBM binding z-score is 4.57.
The same measure, in the same setting: the same measure for GCAAGCAGGCCATTTGGGTCACTCAATGACGGGC: -0.402; for CGTCAAAGTTTAACTAAGGTAACGTAAAGCACGC: 2.68.
Same read-out and setting: the result for AGTAGCAGGCCAAGTTTGGGTCACTCAAACAAAG reads -0.31; that for ATATGTAGGCTAGCTGGGGTCATTCAGACTAGGC, 3.2; that for ATCTCTAGGTAAAAGTTCAGTGATTCCCGAGGAT, 1.07.
Same read-out and setting: the result for GGAACGAGAGCAAGTTGATAGCAGAGTTTGATGG reads -0.766; that for TAGCCTAGGTGAGATCGGGCCAGTATACGCTATA, -0.533.
Sequence CAAACTATGTCACAGAGGTCAAAGTCCGTGCGTA gave a PBM binding z-score of 5.73.
Still for that read-out and setting: the result for TCTTGTAGATCAGCAGGTTAAGAAAGCTGGCCAA reads 0.161; that for TCTAGTGGGTCACGGAGGTCACACACGACGGGTA, 5.14.
Sequence CCTACTGGGCCATTCAGAGGTCATTTATCATATG had a PBM binding z-score of 4.36.
Still for that read-out and setting: the same measure for TTACCAAGGTGAGGGTCGTTGATCCCTCTGTAGA: 0.898; for ACCGAAAGGTCGAAGGTGAGTATACCCACCCGAA: 3.55.
On the same count and under the same terms, the result for TTACCAAGGTGCAGGTCGTTGATCCCTCTGTAGA reads 1.17; that for GCTAGTTGGTCAGTAAAAGGTCACACAACGGTCG, 4.37; that for AATACAGGGTCATCCTAGGCCAGAGTACGCACAG, 6.64.
Still for that read-out and setting: the same measure for TTACCAAGGTGAAGGTGGTTGATCCCTCTGTAGA: 0.457.
With ACTCGGAGGACAAAGATCAGAGCTACGCCAGTGA, the PBM binding z-score is -0.42.
The same measure, in the same setting: the same measure for TCTGCTAGTTCAGTTGGTCAGCTAACGAGCTGCC: -0.0879.
Still for that read-out and setting: the same measure for GCGACTGGGGCATTAGCAGGTTACCATAACTTAA: 0.0464; for GCGACTGGGGCAAAGCAGGATACCATAAGGTTGG: -0.82.
The same measure, in the same setting: the result for GCGACTGGGGCAAAGCAGGTGACCATAAGGTTGG reads -0.7; that for GCGACTGGGGCAAAGCAGGTTACCAAAAGGTTGG, 0.517.

The next assay concerns LXRa homodimer (NR concentration 270 nM). The assay is described as above. In short, it runs like this:
as §1
Consider CCTAGCAGGCCAGTCTGGGTCACTCAAGGCTTGA, for which the PBM binding z-score is -0.81.
Same read-out and setting: the same measure for GCTCGGAGGACAAGGTCCGAGCTTTGTCCGTAGA: -1.02.
Same read-out and setting: the result for AGAATGATGTTACCAAAGATCAGGGAAACGCTTG reads -0.229.
In turn, ACTATTAGTTGAGACGAGGGCAACCCATAGGTTG gave a PBM binding z-score of -0.102.
Take CGTCCAGGGTCAAAGGTCAGTGAAGAGATGACGG: the PBM binding z-score came to 1.67.
The same measure, in the same setting: the same measure for AGACAAAGTTCACTAGGTAACGTAAGATTCAGCT: 2.65; for GCGACTGGGGCAAAGCAGCTTACCATAAGGTTGG: -0.698; for CCTAACGGGTCAAGGTTATAGCACGGGTGGTACG: 0.175.
The same measure, in the same setting: the result for CTCGAAAGGTCTTGCTCAGGTGAGTATACCAAAC reads -0.371.
For the sequence CAAACTAGGTCACAGATGTCAAAGTCCGTGCGTA, the PBM binding z-score worked out at 0.769.
For TCGGGTAGGTTAGGGGCATTCAGAATGGCGTCGA, the PBM binding z-score was 0.575.
Same read-out and setting: the result for CAAACTAGGTCAAGAGGTCAACGTCCGCTTCCCG reads 5.46; that for CCTATTAGTTGACTATAAGGGCAACCGAAGCTCG, 0.0612; that for ATCGAGAGGTCGTGAGGTGAGTATACAGAAAGGC, 0.117.
On the same count and under the same terms, the result for GGAACGAGGGCAAGTTGATACCAGAGTTTGATGG reads -0.0805; that for ATCTCTAGGTAACCAAGTTGAGTGAATGCCGAAC, 0.252; that for ATTACAGGGTCACTAGGCCAGAGTAGGTACGAAT, 0.484.
Still for that read-out and setting: the result for GCAAGCAGGCCATTTGGGTCACTCAATGACGGGC reads -0.429; that for CGTCAAAGTTTAACTAAGGTAACGTAAAGCACGC, 0.251; that for AGTAGCAGGCCAAGTTTGGGTCACTCAAACAAAG, -0.37.
As for ATATGTAGGCTAGCTGGGGTCATTCAGACTAGGC, the PBM binding z-score came out at 1.14.
Still for that read-out and setting: the same measure for ATCTCTAGGTAAAAGTTCAGTGATTCCCGAGGAT: 1.4; for GGAACGAGAGCAAGTTGATAGCAGAGTTTGATGG: -0.719; for TAGCCTAGGTGAGATCGGGCCAGTATACGCTATA: -0.692.
Same read-out and setting: the result for CAAACTATGTCACAGAGGTCAAAGTCCGTGCGTA reads 5.85; that for TCTTGTAGATCAGCAGGTTAAGAAAGCTGGCCAA, -0.357.
Turning to TCTAGTGGGTCACGGAGGTCACACACGACGGGTA, the PBM binding z-score is 2.85.
The same measure, in the same setting: the same measure for CCTACTGGGCCATTCAGAGGTCATTTATCATATG: 8.31.
Sequence TTACCAAGGTGAGGGTCGTTGATCCCTCTGTAGA had a PBM binding z-score of -0.621.
Same read-out and setting: the result for ACCGAAAGGTCGAAGGTGAGTATACCCACCCGAA reads -0.00494.
Still for that read-out and setting: the same measure for TTACCAAGGTGCAGGTCGTTGATCCCTCTGTAGA: 0.154; for GCTAGTTGGTCAGTAAAAGGTCACACAACGGTCG: 4.08; for AATACAGGGTCATCCTAGGCCAGAGTACGCACAG: 3.26.
On the same count and under the same terms, the same measure for TTACCAAGGTGAAGGTGGTTGATCCCTCTGTAGA: -0.29; for ACTCGGAGGACAAAGATCAGAGCTACGCCAGTGA: -0.56; for TCTGCTAGTTCAGTTGGTCAGCTAACGAGCTGCC: -0.708.
GCGACTGGGGCATTAGCAGGTTACCATAACTTAA came in with a PBM binding z-score of 0.0141.
GCGACTGGGGCAAAGCAGGATACCATAAGGTTGG: the PBM binding z-score is -0.556.
On to GCGACTGGGGCAAAGCAGGTGACCATAAGGTTGG, for which the PBM binding z-score was -0.835.
The same measure, in the same setting: the same measure for GCGACTGGGGCAAAGCAGGTTACCAAAAGGTTGG: -0.168.

Values taken from the supplement of paper PMC6555819.
